Records with an inconclusive call do not appear. Entries that show only a call come without a potency. Activity calls are given as the source filed them. The call rests on the fitted dose curve; in most records, active means well fitted cell-killing curve with a large enough effect in the repeat runs; inconclusive means weak or mixed curves, or effect the other way; inactive means flat fitted curve, though single readings scatter.

This assay can be described thus: cAMP Responsive Elements (CRE) small molecule agonists, cell-based qHTS assay: qHTS cell viability counter screen (AID 2060914).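 Further: viability read after 3 h of compound exposure; nearly all actives have a fitted effect of over 50% in size.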 Conditions: CRE-bla HEK293T viability, CellTiter-Glo luminescence, 5 h; series mostly up to 92.4 µM. The text has this:
National Center for Advancing Translational Sciences [NCATS]
Division of Preclinical Innovation [DPI]
U.S. Environmental Protection Agency [EPA]
National Institutes of Environmental Health Sciences [NIEHS]
National Toxicology Program [NTP]
U.S. Food and Drug Administration [FDA]
CREB (cyclic-AMP Responsive Element Binding Protein) is a cellular transcription factor. It binds to certain DNA sequences called cAMP Responsive Elements (CRE) and regulates the transcription of the genes. […] This cell line can be used to find agonists/antagonists of the cyclic AMP signaling pathway. The activation of the report gene under culture conditions can be detected by fluorescence intensity. This cell line has been used to screen the Tox21 10K compound library to identify agonists that induce oxidative stress. The cytotoxicity of the Tox21 compound library against the CRE-bla cell line was tested in parallel by measuring the cell viability using CellTiter-Glo assay (Promega, Madison, WI) in the same wells.
Tox21 Assay Protocol Summary:
CRE-bla Hek 293T cells were suspended in assay medium (DMEM containing 10% dialyzed FBS, 0.1 mM NEAA, 1 mM sodium pyruvate and 25 mM HEPES) and dispensed at 2,000 cells/5 uL /well into 1536-well black wall/clear bottom plates using a Multidrop Combi (ThermoFisher Scientific, Waltham, MA) dispenser. After the assay plates were incubated at 37 C/5% CO2 for 18 hrs, 23 nL of compounds dissolved in DMSO, positive controls or DMSO only was transferred to the assay plate by a pintool workstation (Kalypsys, San Diego, CA). After the plates were incubated at 37 C/5% CO2 for 3 hrs, 1 uL of LiveBLAzer B/G FRET substrate (Invitrogen, Carlsbad, CA) was added to each well using Bioraptr Flying Reagent Dispenser (FRD, Aurora Discovery, San Diego, CA). The plates were incubated at room temperature for 2 h, then fluorescence intensities were measured using an Envision plate reader (PerkinElmer, Shelton, CT) at Excitation 405nm, Emission 460nm and 530nm. The % activity was determined from the ratio of 460nm/530nm. For cell viability readout that measures cytotoxicity, 4 uL /well of CellTiter-Glo reagent was added into the assay plates using Bioraptr FRD. After 30 min incubation at room temperature, the luminescence intensity in the assay plates was measured using a ViewLux (PerkinElmer, Shelton, CT) plate reader.
A general note: Quantitative high-throughput screening tests each substance at several concentrations.
Consider `Cc1ccccc1C`, for which the Potency result was “inactive”.

With `CC(C)(N)CO`, the Potency entry is “inactive”.

In the case of `CC1(C)[C@@H](O[C@H]2O[C@H](C(=O)O)[C@@H](O)[C@H](O)[C@H]2O[C@@H]2O[C@H](C(=O)O)[C@@H](O)[C@H](O)[C@H]2O)CC[C@]2(C)[C@H]3C(=O)C=C4[C@@H]5C[C@@](C)(C(=O)O)CC[C@]5(C)CC[C@@]4(C)[C@]3(C)CC[C@@H]12`, the Potency result is “inactive”.

For the compound `CCCOc1ccc2c(c1)CC[C@@H]1[C@@H]2CC[C@]2(C)C(OC)CC[C@@H]12` (stereo not given in full), the Potency result was “inactive”.

Regarding `CO/N=C(/C(=O)N[C@@H]1C(=O)N2C(C(=O)[O-])=C(C[n+]3ccn4ncccc43)CS[C@H]12)c1nsc(N)n1`, the Potency entry is “inactive”.

Regarding `COC(=O)c1ccccc1O`, the Potency result was “inactive”.

For `[Cl][Au]([Cl])[Cl]`, the Potency result was “inactive”.

In the case of `Cc1c(Nc2ncccc2C(=O)O)cccc1C(F)(F)F`, the Potency entry is “inactive”.

Take `Cn1c(=O)c2[nH]c(Br)nc2n(C)c1=O`: the Potency entry is “inactive”.

As to `CCCCOC(=O)CCS`, the Potency entry is “inactive”.

Take `NC(=O)c1ccccc1N`: the Potency entry is “inactive”.

For the compound `COC(OC)(C(=O)c1ccccc1)c1ccccc1`, the Potency entry is “inactive”.

Take `CCN(CC)CCCC(C)Nc1c2ccc(Cl)cc2nc2ccc(OC)cc12` (stereo not given): the Potency entry is “inactive”.

Take `CCN(CC)CCc1nc(-c2ccccc2)no1`: the Potency result is “inactive”.

With `CCC(O)C(C)(C)C` (stereo not given), the Potency result is “inactive”.

In the case of `CCN1CCC[C@H]1CNC(=O)c1cc(S(N)(=O)=O)ccc1OC`, the Potency entry was “inactive”.

For `CC(C)Nc1nc(N)nc(Cl)n1`, the Potency entry was “inactive”.

In the case of `CN(C)CCCN`, the Potency entry is “inactive”.

In the case of `CCOc1ccc2c(c1)C(C)=CC(C)(C)N2`, the Potency result is “inactive”.

`CCCCCCCCCCCCN(CCCCCCCCCCCC)CCCCCCCCCCCC`: the Potency entry is “inactive”.

For the compound `CCCCC/C=C\C/C=C\CCCCCCCC(=O)NC(C)c1ccccc1` (stereo not given), the Potency entry is “inactive”.

In the case of `CCCC(=O)CC`, the Potency entry is “inactive”.

For `c1ccc2cnncc2c1`, the Potency result was “inactive”.

Consider `O=C1Cc2cc(CCN3CCN(c4nsc5ccccc45)CC3)c(Cl)cc2N1`, for which the Potency result is “inactive”.

With `CNCCCC12CCC(c3ccccc31)c1ccccc12`, the Potency result was “inactive”.

Turning to `Clc1nc(Cl)c(Cl)c(Cl)c1Cl`, the Potency entry was “inactive”.

As to `CCCCCOc1ccc(C2SC(=O)NC2=O)cc1OCC` (stereo not given), the Potency entry was “inactive”.

Take `CC(O)C(C)O` (stereo not given): the Potency result is “inactive”.

For `CCc1nnc(NS(=O)(=O)c2ccc(N)cc2)s1`, the Potency entry was “inactive”.

As for `CCCCC/C(C=O)=C\c1ccccc1`, the Potency entry is “inactive”.

For the compound `CC(=O)C1C(=O)C=C(C)OC1=O` (stereo not given), the Potency entry was “inactive”.

Regarding `O=Cc1c2ccccc2c(Cl)c2ccccc12`, the Potency entry is “inactive”.

As to `c1ccncc1`, the Potency entry is “inactive”.

For `NO`, the Potency result is “inactive”.

In the case of `CC1=C(O)C(=O)OC1C` (stereo not given), the Potency entry was “inactive”.

In the case of `CCCSSCCC`, the Potency result was “inactive”.

As to `COc1ccc(CCN(C)CCCC(C#N)(c2cc(OC)c(OC)c(OC)c2)C(C)C)cc1OC` (stereo not given), the Potency entry was “inactive”.

For the compound `O=C(c1ccccc1)c1ccc(O)c(O)c1O`, the Potency entry was “inactive”.

`CCn1cc(C(=O)O)c(=O)c2cc(F)c(N3CCNCC3)nc21`: the Potency entry was “inactive”.

On to `COC(=O)C1=C(C)NC(COC(N)=O)=C(C(=O)OC(C)C)C1c1cccc(Cl)c1Cl` (stereo not given), for which the Potency entry is “inactive”.

(Values after PubChem BioAssay (Tox21).)
